Structures are written as SMILES. This is part of a sample that, as a whole, favours compounds with a hit. Of some 83,000 tested, about 20% had one in any assay.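 Treatment: one concentration, 48 hours, 96-well format. Scoring: percent growth, with anything below 10 considered active.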 Values without a mark were called inactive. The source made the active and inactive calls.

For the test, the system named is HL-60(TB) leukemia. The experiment in a line: NCI-60 one-dose screen, 48 h (100 = growth as untreated, 0 = no growth, -100 = all killed). As to conditions: 10 µM unless noted.
On to `CO[C@H]1C[C@@H]2CC[C@@H](C)[C@@](O)(O2)C(=O)C(=O)N2CCCC[C@H]2C(=O)O[C@H]([C@H](C)C[C@@H]2CC[C@@H](OCCO)[C@H](OC)C2)CC(=O)[C@H](C)/C=C(\C)[C@@H](O)[C@H](OC)C(=O)[C@H](C)C[C@H](C)\C=C/C=C/C=C/1C`, for which the growth was 75.7%.

As to `Cc1nc2cc(Nc3nc(N4CCCCC4)nc(N4CCOCC4)n3)ccc2n1Cc1ccccc1`, the growth was 75%. The value for `NCCCOc1cc(Cl)ccc1NC(=O)c1cc2ccccc2cc1OCCCN` was -73% (active); that for `COc1ccc(-c2cc(/C=C3\C(=O)Nc4ccc(OC)cc43)[nH]n2)cc1` was -0.36% (active).

With `COc1cc(-c2nc(N)n(CC(=O)Nc3ccc(/C(C)=N\O)cc3)n2)cc(OC)c1OC`, the growth was 91.6%. The result for `CC/C(=C(\c1ccc(Cl)cc1)c1ccc(OCCN2CCCCC2)cc1)c1ccc(O)cc1` reads -40.4% (active); that for `CC(=O)Nc1ccc2c(c1)Cc1c(F)cccc1-2`, 97.7%.

Regarding `NCCCNc1nc2ccc(Cl)cc2c2c(=O)c3cc(F)ccc3sc12`, the growth was 34.9%. `CC1(C)CCCC2=C1C(=O)N(SC(Cl)(Cl)Cl)C2=O`: the growth is 76.1%. The result for `OCCCc1ccccc1` reads 99%; that for `O=C(NC(=S)NNC(=S)NNc1ccccc1)c1ccccc1`, 0.166% (active); that for `CCCCNC(=O)c1ccccc1C`, 84.4%. The value for `O=C(N/N=C(\CS(=O)(=O)c1ccccc1)c1cc2cc(Br)ccc2oc1=O)c1ccccc1` was 119%. The value for `S=c1[nH]c2cc(Cl)ccc2o1` was 86.5%; that for `CCCCCCCCOc1ccc(/C=N/Nc2cc(C)nc3ccc(Br)cc23)cc1` was 60.4%. Take `COc1ccc(-c2nc3cc(C(=O)NC4CCCCC4)ccc3n2C2CCCCC2)cc1`: the growth was 79.1%. As for `CCCCCC#CC(=O)O`, the growth was 97.4%.

For `S=c1nc2oc(-c3ccccc3)c(-c3ccccc3)c2c(/N=C\c2ccco2)[nH]1`, the growth was 87.2%. The result for `NC(=O)c1c(NC(=O)c2ccccc2)sc2c1CCC(=O)C2` reads -6.87% (active); that for `O=C1/C(=C/c2cccc([N+](=O)[O-])c2)COc2ccc(O)cc21`, 15.3%. The value for `COC(=O)[C@@H]1CC[C@]2(C)[C@H](CC[C@@H]3O[C@@]32C)[C@@]1(C)CC(=O)c1ccoc1` was 89.8%.

`Cc1cc(N/N=C/c2nc(-c3ccc(Br)cc3)oc2C)c2cc(Cl)ccc2n1`: the growth was -0.0323% (active). The value for `Cc1cc2c(cc1C)[n+](Cc1ccc3ccccc3c1)cn2Cc1ccc2ccccc2c1` was -60% (active); that for `CCOC(OCC)c1cnc2nc(NC(C)=O)[nH]c(=O)c2n1` was 123%. `O=C1C2(c3ccccc3)C(c3ccccc3)=C(c3ccccc3)C1(c1ccccc1)C1CC=CC12` (stereo not given): the growth was 76.3%. The result for `CC(C)(C)c1ccc(CCO)cc1` reads 86.6%; that for `CCCCC(CCc1ccc([N+](=O)[O-])cc1)(C(C)=O)C(=O)OCC` (stereo not given), 93%; that for `CCOC(=O)C1=C(C)NC(=O)NC1c1cc(=O)oc2ccc(C)cc12` (stereo not given), 97.6%.

In the case of `Nc1c(Cl)cc(/C=C2\C=Cc3ccccc32)cc1Cl`, the growth is 104%. The result for `CC[C@@H]1O[C@H](O[C@@H](c2cnc[nH]2)[C@H](NC(=O)c2nc([C@H](CC(N)=O)NC[C@@H](N)C(N)=O)nc(N)c2C)C(=O)N[C@H](C)[C@H](O)[C@H](C)C(=O)N[C@@H](C(=O)NCCc2nc(-c3nc(C(=O)NCCCCN=C(N)N)cs3)cs2)[C@@H](C)O)[C@H](O[C@@H]2O[C@H](CO)[C@H](O)[C@H](OC(N)=O)[C@@H]2O)[C@H](C)[C@@H]1C` reads 84.4%. The result for `COc1ccc2[nH]c3nc4cnccc4cc3c2c1` reads 108%; that for `COC(=O)[C@H](Cc1cn(C)cn1)NC(=O)[C@H](Cc1ccccc1)NC(=O)Nc1cc(C(F)(F)F)cc(C(F)(F)F)c1`, -67.9% [100 µM] (active). The value for `O=S(=O)(O)c1cc(O)c2c(N=Nc3ccc(Nc4ccccc4)c4c(S(=O)(=O)O)cccc34)cc(S(=O)(=O)O)cc2c1` was 82.7%; that for `COc1cc(/C=C/C(=O)c2c(C)nc3ccccc3c2C)ccc1OCCCOc1cc2c(cc1OC)C(=O)N1CCC[C@H]1C=N2` was -33% (active). Take `COc1ccc2c(c1)[n+](=O)c(C(=O)/C=C/c1cc(OC)c(OC)c(OC)c1)c(C)n2[O-]`: the growth was 42.6%. The value for `Cc1cc(=O)oc2c1ccc1oc(C(=O)c3ccccc3)c(C)c12` was 75.2%; that for `Cn1ncc2c(Nc3ccccc3Cl)nc(Cl)nc21` was 96.1%; that for `COc1ccc(-n2nc(C(=O)NCC(=O)Nc3nc4cc(OC)ccc4s3)c3ccccc3c2=O)cc1` was 61.7%. `Fc1ccc2c(CN3CCO[C@H](COc4cccc(Cl)c4)C3)c[nH]c2c1`: the growth is 27.1%.

In the case of `CN(C)CCOc1ccc(-c2nc3sccn3c2-c2ccnc(S(C)(=O)=O)n2)cc1`, the growth is 97.1%.

Values taken from PubChem BioAssay (NCI).
